These results are taken from a collection of fitness landscapes (doi:10.1126/science.1257360).

First the molecules themselves.
B1: PhoQ; a variant is named by its letters at X, in order, P23837 (parent)
chain: MKKLLRLFFPLSLRVRFLLATAAVVLVLSLAYGMVALIGYSVSFDKTTFRLLRGESNLFYTLAKWENNKLHVELPENIDKQSPTMTLIYDENGQLLWAQRDVPWLMKMIQPDWLKSNGFHEIEADVNDTSLLLSGDHSIQQQLQEVREDDDDAEMTHSVAVNVYPATSRMPKLTIVVVDTIPVELKSSYMVWSWFIYVLSANLLLVIPLLWVAAWWSLRPIEALAKEVRELEEHNRELLNPATTRELTSLVRNLNRLLKSERERYDKYRTTLTDLTHSLKTPLXXLQXXLRSLRSEKMSVSDAEPVMLEQISRISQQIGYYLHRASMRGGTLLSRELHPVAPLLDNLTSALNKVYQRKGVNISLDISPEISFVGEQNDFVEVMGNVLDNACKYCLEFVEISARQTDEHLYIVVEDDGPGIPLSKREVIFDRGQRVDTLRPGQGVGLAVAREITEQYEGKIVAGESMLGGARMEVIFGRQHSAPKDE

In all, about 140,000 sequences were measured (“enrichment ratio after two sorts for PhoP signalling”: median about 0, highest 2% from about 11 on). This is one part of a sample in which the highest values are shown more often than they occur.

Variants of B1 are the subject of the assay. Kind of assay: enrichment ratio after two sorts for PhoP signalling (ratio (wild type AVST 3.29)); higher = more functional. The settings on record: with PhoP (E. coli).
Consider LQNW, for which the enrichment ratio was at most 0.25.
For TKQL, the enrichment ratio was 23.2.
Then KAQL, with 1.07.
Then TNQL, with 12.7; and KLQL, with at most 0.25.
Then TLQL, with 13; and NAQL, with at most 0.25.
As for YAQL, the enrichment ratio is at most 0.25.
For MNQL, the enrichment ratio was at most 0.25.
Then LNQL, with at most 0.25; and WFHV, with at most 0.25.
To AFMF belongs at most 0.25; to WQHR, at most 0.25; to AKRK, at most 0.25.
In the case of DMEI, the enrichment ratio was at most 0.25.
To NEEV belongs at most 0.25; to TMEV, 25; to KMEC, at most 0.25.
For TMEC, the enrichment ratio turned out to be 11.9.
For the variant KMSL, the enrichment ratio is at most 0.25.
To KMEI belongs at most 0.25.
To TMSL belongs 13.1.
Take NMSL: the enrichment ratio is at most 0.25.
Take NEEC: the enrichment ratio is at most 0.25.
Then TMFV, with 0.532.
To TMEI belongs 17.7.
To IVWG belongs at most 0.25.
In the case of GKHD, the enrichment ratio is at most 0.25.
Turning to RMMR, the enrichment ratio was at most 0.25.
To VNCL belongs 4.33.
Consider RQDI, for which the enrichment ratio was at most 0.25.
MCGY: the enrichment ratio was at most 0.25.
Turning to TMGL, the enrichment ratio turned out to be 7.75.
For TMHL, the enrichment ratio came out at 11.6.
To TMWL belongs at most 0.25.
For DMHL, the enrichment ratio was at most 0.25.
To TMEL belongs 15.3; to MMHL, 1.34.
Then HEGR, with at most 0.25.
Then IMAF, with at most 0.25; and LWKN, with at most 0.25.
VRPW: the enrichment ratio was at most 0.25.
As to HNFA, the enrichment ratio is at most 0.25.
Then TPCH, with at most 0.25; and VYYN, with at most 0.25.
With VLGI, the enrichment ratio is at most 0.25.
On to THCN, for which the enrichment ratio was found to be 4.64.
Then GLCI, with 9.01.
In the case of STCN, the enrichment ratio came out at 8.56.
Consider SHLN, for which the enrichment ratio was 2.15.
As for WLCN, the enrichment ratio was at most 0.25.
For CLCN, the enrichment ratio is 23.2.
To SLCN belongs 11.5; to GLLN, at most 0.25.
Take SHCN: the enrichment ratio is 13.2.
Then ELCN, with at most 0.25; and CLLN, with at most 0.25.
Turning to GLCN, the enrichment ratio was found to be 12.8.
Turning to VNQW, the enrichment ratio is at most 0.25.
For HNQK, the enrichment ratio is at most 0.25.
Take YVDP: the enrichment ratio was at most 0.25.
For RGYW, the enrichment ratio was at most 0.25.
In the case of TCKY, the enrichment ratio is at most 0.25.
For SSLN, the enrichment ratio came out at 6.84.
As to SILN, the enrichment ratio was 8.2.
As to KYCN, the enrichment ratio is at most 0.25.
To TSCN belongs 26.6.
Then SVLN, with 7.1; and SVCN, with 19.4.
To KSCN belongs at most 0.25.
With NSCN, the enrichment ratio was at most 0.25.
Then SVNL, with at most 0.25; and SICN, with 20.7; and SSCN, with 16.9.
Then FSCN, with at most 0.25.
To KIAC belongs at most 0.25; to GADV, at most 0.25; to GNVT, at most 0.25.
With LQFF, the enrichment ratio was at most 0.25.
Take YIPQ: the enrichment ratio was at most 0.25.
To LFCN belongs at most 0.25; to RNVA, at most 0.25.
Regarding IHQN, the enrichment ratio is at most 0.25.
Regarding VDDC, the enrichment ratio is at most 0.25.
DQCK: the enrichment ratio was at most 0.25.
To LVLE belongs at most 0.25; to SCCN, 17.1; to SQCN, 10.1.
To VCCN belongs at most 0.25; to LVPD, at most 0.25.
On to TRFL, for which the enrichment ratio was at most 0.25.
With DSSW, the enrichment ratio was at most 0.25.
To EETG belongs 3.69.
Then MITR, with at most 0.25; and SGYI, with 2.6; and SGDY, with at most 0.25.
To SGWY belongs at most 0.25.
Regarding SGNY, the enrichment ratio was at most 0.25.
To SGAY belongs 15.2.
To SGGY belongs 22.8; to MFNP, at most 0.25; to RNKF, at most 0.25.
Then GSWI, with at most 0.25; and GSCF, with 11.5; and GSHF, with at most 0.25.
With GSTI, the enrichment ratio was 12.2.
GSLY: the enrichment ratio was found to be 7.32.
To KSCF belongs at most 0.25; to MERP, at most 0.25; to VWLN, at most 0.25.
Then DNMN, with at most 0.25; and NAMK, with at most 0.25.
Then AAMK, with 35.5.
On to KALK, for which the enrichment ratio is at most 0.25.
To ATLA belongs 9.51; to AALA, 7.36; to NALK, at most 0.25.
Then YTLK, with at most 0.25; and AALK, with 12.
Then AIMK, with at most 0.25.
Turning to AAAT, the enrichment ratio was at most 0.25.
Then AALT, with 11.9; and ATLK, with 17.
Then HSVK, with at most 0.25; and TFLL, with 3.21.
Turning to PAYK, the enrichment ratio was at most 0.25.
To PNPY belongs at most 0.25; to GVVL, 1.14.
On to FWES, for which the enrichment ratio is at most 0.25.
For MFHN, the enrichment ratio is at most 0.25.
To VGKH belongs at most 0.25; to KSNT, at most 0.25; to TSNS, 12.8.
To KSNS belongs at most 0.25; to TSNY, 8.01; to TSAT, 11.6.
KSAT: the enrichment ratio was at most 0.25.
As to NSAT, the enrichment ratio was at most 0.25.
As to TSNW, the enrichment ratio is at most 0.25.
On to TSNT, for which the enrichment ratio amounted to 11.9.
To GLRK belongs at most 0.25; to FLKG, 0.285.
Then GCSH, with at most 0.25.
As to AATM, the enrichment ratio stood at 0.767.
Then RWIC, with at most 0.25; and FLKL, with at most 0.25.
Turning to GICN, the enrichment ratio amounted to 13.8.
To GICS belongs 11.2.
Then GICA, with 11.2.
To GNCG belongs at most 0.25.
Regarding GICP, the enrichment ratio is at most 0.25.
GICI: the enrichment ratio was 7.05.
For GNCS, the enrichment ratio was 7.94.
Regarding GICG, the enrichment ratio stood at 15.9.
In the case of GILN, the enrichment ratio turned out to be 10.6.
As for GNCN, the enrichment ratio is at most 0.25.
For GNCA, the enrichment ratio was 9.24.
To GIVG belongs 10.4.
